{"source": "PubChem BioAssay (NCATS)", "note": "Results filed as inconclusive are left out. Entries that show only a call come without a potency. Active and inactive are the calls of the source. Calls follow the shape of the dose curve; as a rule, active = well fitted inhibition curve with a large enough effect; inconclusive = small, poorly fitted or top-dose-only effect; inactive = flat fitted curve, though single readings scatter. Where a SMILES comes first, the peptide text is derived from it. The star is where a group is joined. AFC = O=c1cc(C(F)(F)F)c2ccc(N*)cc2o1", "data": [{"test": "Primary qHTS for inhibitors of nuclear receptor binding SET domain protein 2 (NSD2) in an isogenic RCH-ACV NSD2 p.E1099K mutant (9B) (AID 1645876); also: nearly all actives have a fitted effect of over 70% in size", "conditions": "RCH-ACV NSD2 E1099K (9B) viability, CellTiter-Glo, 72 h; series mostly up to 44.9 µM", "values": [{"molecule": "CC[C@H]1OC(=O)C[C@@H](O)[C@H](C)[C@@H](O[C@@H]2O[C@H](C)[C@@H](O)[C@H](N(C)C)[C@H]2O)[C@@H](CCN2C[C@H](C)C[C@H](C)C2)C[C@@H](C)C(=O)/C=C/C(C)=C/[C@@H]1CO[C@@H]1O[C@H](C)[C@@H](O)[C@@H](OC)[C@H]1OC", "Potency": "inactive"}, {"molecule": "CC/C=C\\C[C@H]1C(=O)C=C[C@@H]1CCCCCCCC(=O)O", "Potency": "inactive"}, {"molecule": "COc1ccccc1[C@@H]1C2=C(CC(C)(C)CC2=O)Nc2n[nH]c(C(F)(F)F)c21", "Potency": "inactive"}, {"molecule": "CC(=O)NC(C(=O)OC1CCC(C)(C)C2CC=C3C(=O)OCC3(O)C12C)C(C)C", "note": "(centres undefined)", "Potency": "inactive"}, {"molecule": "COC(=O)C1C(CC(C)=O)C=CC(O)C12Oc1cc(C)cc(O)c1C2=O", "note": "(centres undefined)", "Potency": "inactive"}, {"molecule": "C[C@H](NCc1ccc(OCc2ccccc2F)cc1)C(N)=O", "Potency": "inactive"}, {"molecule": "CC(=O)N[C@@H](CC(C)C)C(=O)N[C@@H](CCC(=O)O)C(=O)N[C@@H](CCC(=O)O)C(=O)N[C@@H](CC(=O)O)C(=O)Nc1ccc2c(C(F)(F)F)cc(=O)oc2c1", "note": "(Ac-LEED-{AFC})", "Potency": "inactive"}, {"molecule": "CC(C)(O)c1ccc2c(c1)C(=O)CC1[C@](C)(CO)CCC[C@]21C", "note": "(some centres undefined)", "Potency": "inactive"}, {"molecule": "C=C(C)[C@@H]1CC[C@](C)(O)[C@@H](OC(=O)c2ccccc2)C1", "Potency": "inactive"}, {"molecule": "Clc1ccc2c(c1)C1=NCCN1c1c(-c3noc(C4CC4)n3)ncn1-2", "Potency": "inactive"}, {"molecule": "O=C(NCc1ccc(OC(F)(F)F)cc1)C1c2ccccc2C(=O)N1C1CCOCC1", "note": "(centres undefined)", "Potency": "inactive"}, {"molecule": "CCn1cc(C2=NOC(C(=O)Nc3c(C)n(C)n(-c4ccccc4)c3=O)C2)c(C)n1", "note": "(centres undefined)", "Potency": "inactive"}, {"molecule": "Cn1c(=O)cc(N2CCCC(N)C2)n(Cc2ccccc2C#N)c1=O", "note": "(centres undefined)", "Potency": "inactive"}, {"molecule": "COc1cc(N2CCC(O)CC2)ccc1Nc1cc(Nc2ccccc2S(=O)(=O)C(C)C)c2cc[nH]c2n1", "Potency": "inactive"}, {"molecule": "FC(F)(F)c1cc(C(F)(F)F)c2ccc3nc(-c4nnco4)cn3c2n1", "Potency": "inactive"}, {"molecule": "O=C(c1ccccn1)c1cnn2c(-c3ccncc3)ccnc12", "Potency": "inactive"}, {"molecule": "Nc1nc(CC(=O)Nc2ccc(CCNCC(O)c3ccccc3)cc2)cs1", "note": "(centres undefined)", "Potency": "inactive"}, {"molecule": "O=C(NC[C@H](O)CN1CCc2ccccc2C1)c1cc(NC2COC2)ncn1", "Potency": "inactive"}, {"molecule": "Cc1nn(C)c2c1C(c1ccc(C(F)(F)F)cc1)C(C#N)=C(N)O2", "note": "(centres undefined)", "Potency": "inactive"}]}]}
